Compound activity: PubChem BioAssay, National Center for Advancing Translational Sciences (NCATS)
LmPK inhibitor: qHTS Assay for Inhibitors of Leishmania Mexicana Pyruvate Kinase (LmPK); Q27686; purified LmPK, Kinase-Glo ATP luminescence, 1 h; Potency, µM (top dose mostly 57.5 µM), hits mostly inhibitors; 290,000 tested, 0.37% active; AID 1721, 2009
Target sequence (Q27686 whole entry, looked up): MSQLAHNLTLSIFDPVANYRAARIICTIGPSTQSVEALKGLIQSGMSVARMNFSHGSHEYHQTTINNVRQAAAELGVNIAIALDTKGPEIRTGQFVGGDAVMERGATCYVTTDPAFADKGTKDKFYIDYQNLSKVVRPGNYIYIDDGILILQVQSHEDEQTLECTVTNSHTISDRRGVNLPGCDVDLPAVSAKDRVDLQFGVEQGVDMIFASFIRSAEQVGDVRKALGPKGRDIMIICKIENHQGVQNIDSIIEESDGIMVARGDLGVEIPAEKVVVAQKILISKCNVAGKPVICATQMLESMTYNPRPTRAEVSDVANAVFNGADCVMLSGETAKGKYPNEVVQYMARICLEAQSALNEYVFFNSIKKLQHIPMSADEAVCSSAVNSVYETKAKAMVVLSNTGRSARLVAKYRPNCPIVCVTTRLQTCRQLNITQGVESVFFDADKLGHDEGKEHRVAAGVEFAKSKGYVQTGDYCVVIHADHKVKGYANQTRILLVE
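qHTS format; LmPK 0.1 nM; substrates PEP 0.5 mM and ADP 0.1 mM. One-hour room-temperature incubation, then coupled luciferase luminescence; 0.5 nM enzyme wells mark activation.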
Giardia FBPA inh: qHTS Assay for Inhibitors of Fructose-1,6-bisphosphate Aldolase from Giardia Lamblia | 290,000 tested, 0.71% active | AID 2451, 2010 | A8B2U2 | purified Giardia FBPA | Potency, µM (highest dose often 59.6 µM), most hits filed as inhibitors; further: nearly all actives have a fitted effect of over 55% in size
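40 nM FBPA preincubated 10 min at RT with compound (up to 57.5 uM final), then substrate plus GAPDH/TPI/NAD/arsenate coupling and diaphorase/resazurin added. Fluorescence read after 20 min at RT, 525/598 nm.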
Sm TGR inh: qHTS Assay for the Inhibitors of Schistosoma Mansoni Peroxiredoxins. 360,000 tested, 3% active. AID 485364, 2010. purified TGR, DTNB reduction, TNB absorbance 405 nm. Potency, µM (series often up to 114 µM), actives largely listed as inhibitors; further: nearly all actives have a fitted effect of over 60% in size
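Kinetic colorimetric format: TGR-catalysed, NADPH-driven DTNB reduction monitored via TNB absorbance. Enzyme dispensed at 20 nM; compound exposure 15 min at room temperature before reaction start.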
Tb PYK inh: qHTS of Trypanosoma Brucei Inhibitors. TbPYK enzyme, Kinase-Glo Plus ATP luminescence, 45 min. Potency, µM (top dose mostly 76.8 µM), actives largely listed as inhibitors. 410,000 tested, 0.12% active. AID 624173, 2012; further: nearly all actives have a fitted effect of over 50% in size
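Glycolytic pyruvate kinase of T. brucei was incubated with substrate, test compound and 130 uM ADP for 45 minutes at room temperature. Luminescent Kinase-Glo Plus signal was measured after 10 minutes.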
RE007 growth inh: qHTS Assay for Inhibitors of the HIV-1 protein Vpr | S. pombe RE007 Vpr strain, BacTiter-Glo ATP luminescence, 24 h | Potency, µM (titrated, usually from 92.2 µM), usual class: inhibitors | 360,000 tested, 0.21% active; active means well fitted falling curve with a large enough effect; inconclusive means small, poorly fitted or top-dose-only effect; inactive means no such curve, though single readings can be large or run the other way; further: nearly all actives have a fitted effect of over 50% in size
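Fission yeast RE007 carrying one integrated HIV-1 vpr copy, seeded at OD 0.01 in PMG+AL medium with 23 nL pinned compound. Grown 24 h at 30 degrees; viability read by BacTiter-Glo luminescence after 5 min.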
Numbers stand for hits; . = inactive; ? = inconclusive; / = no result given; ! = not active in a repeat; [ ] = another dose, or the depositor's remark. This is a sample that favours compounds with a hit; in the whole collection about 3.3% have one here. Unless noted, the call rests on the fitted dose curve; in most records, active means well fitted curve in the direction sought with a large enough effect; inconclusive means small, poorly fitted or top-dose-only effect, or another doubt; inactive means no such curve, though single readings can be large; an effect the other way counts as inactive or inconclusive.

SMILES	LmPK inhibitor	Giardia FBPA inh	Sm TGR inh	Tb PYK inh	RE007 growth inh
N#Cc1sc2nc(-c3ccccc3)cc(-c3ccco3)c2c1N	.	.	40µM	.	.
CC1=C(SCc2ccccc2)C(=O)c2ccccc2C1=O	/	/	/	.	?
O=C(NC1(C(F)(F)F)Oc2ccc(Cl)cc2O1)N1CCC2(CC1)OCCO2 (stereo unspecified)	.	?	45µM	.	.
COc1ccccc1-c1ccc(/C=C2\C=CC(=O)O2)o1	.	.	14µM	.	.
O=C1C(Cl)=C(Nc2ccc3cn[nH]c3c2)C(=O)c2ccccc21	?	?	0.32µM	.	32µM
CCC(C)NC(=O)CS(=O)Cc1nc(-c2cccc(OC)c2)oc1C (stereo unspecified)	.	.	28µM	.	.
CNC(=O)Oc1ccc(-c2cn3cc(Cl)ccc3n2)cc1	.	.	35.5µM	.	.
N#Cc1c(-c2ccccc2)cc(-c2ccco2)c(C#N)c1N	.	?	2.8µM	/	/
CCN(CC)C1CC(=O)N(c2ccc(Br)cc2)C1=O (stereo unspecified)	.	.	7.1µM	.	2µM
COc1cccc(S(=O)(=O)Nc2ccc(C(=O)Nc3ccncc3)cc2)c1	.	.	.	.	.
O=C(O)C(c1ccccc1)N1C(=O)/C(=C\c2ccc(-c3ccc(Br)cc3)o2)SC1=S (stereo unspecified)	.	.	?	.	/
CC(=O)c1ccc(NC(=S)N2C(C)CCCC2C)cc1 (stereo unspecified)	.	.	35µM	/	/
CC(=O)Nc1ccc(S(=O)(=O)N2Cc3cnnn3-c3ccccc3C2C#N)cc1 (stereo unspecified)	/	/	/	.	.
CN1C(=O)[C@@H]2[C@H](C1=O)[C@@H]1C(=O)Nc3ccccc3C(=O)N1[C@@H]2c1cccc(Br)c1	/	/	.	.	.
C/C(CS(=O)(=O)c1ccc(Cl)c(Cl)c1)=N/NC(N)=S	.	?	/	.	.
CCc1ccccc1NC(=O)Cn1nnc(C(=O)NCc2cccs2)c1N	.	.	.	.	.
Cc1ccc(C(C)C)c(OCCCn2ccnc2C)c1	.	?	89.1µM	.	.
COc1ccc(CC(=O)OCC(=O)NCc2ccco2)cc1OC	/	/	40µM	.	.
Cc1ccc(N(C(=O)c2csnn2)C(C(=O)NC(C)(C)C)c2cccnc2)cc1 (stereo unspecified)	.	.	.	.	.
O=C(Cc1ccccc1)Nc1cccc(N2CCCC2)c1	.	.	31.6µM	.	?
CCn1c(SCC(=O)N2CCCCC2)nc(O)cc1=O	.	.	.	.	.
O=[N+]([O-])c1ccccc1Oc1ncccc1[N+](=O)[O-]	.	.	.	.	.
COc1ccc(-c2cc(-c3ccccc3)n[nH]2)c(O)c1	.	.	/	.	?
COc1ccc(NC(=O)CCn2c(=O)c3cccn3c3cccnc32)c(OC)c1	/	/	.	.	/
NCCOc1ccc(C23CC4CC(CC(C4)C2)C3)cc1	.	.	.	.	.
SMILES	LmPK inhibitor	Giardia FBPA inh	Sm TGR inh	Tb PYK inh	RE007 growth inh
Cc1cc(C)cc(N2CN=c3s/c(=C\c4ccco4)c(=O)n3C2)c1	.	.	.	.	.
O=C(CCCCl)OCc1cn(-c2ccc(Cl)cc2)nn1	.	.	.	.	.
CCOC(=O)N1CCC(=NNS(=O)(=O)c2cccc([N+](=O)[O-])c2)CC1	.	.	28µM	.	.
O=C(NC(Cc1ccccc1)C(=O)O)/C(=C/c1ccc([N+](=O)[O-])cc1)NC(=O)c1ccc(Br)o1 (stereo unspecified)	.	.	.	.	.
Cn1cccc1Cc1nnc(SCC(=O)NCc2ccco2)n1CCc1ccccc1	.	.	50µM	.	.
CC(=O)/C=C/c1ccc2ccccc2n1	.	/	89.1µM	.	25.1µM
CC(=O)Nc1ccc(NC(=O)CCn2c(=S)oc3ccccc32)cc1	.	.	.	.	.
O=S(=O)(c1ccccc1)c1cc(O)ccc1O	.	.	28.2µM	.	.
CC(=NNC(=O)CCC(=O)Nc1ccccc1Cl)c1ccco1	/	/	/	.	.
CC(NC(=O)CN(C)S(=O)(=O)c1cccc2nsnc12)c1ccccc1 (stereo unspecified)	.	.	.	.	.
COc1ccc(CC(=O)OCC(=O)Nc2ccc(Cl)c(S(=O)(=O)N(C)C)c2)cc1	.	.	.	.	.
Cc1ccc(C(C)C)c(OCCN)c1	.	.	.	.	.
CCOc1cc(C(=O)OCC(=O)NCc2ccco2)cc(OCC)c1OCC	.	.	25µM	.	.
Cc1cc(C)c([N+](=O)[O-])cc1-c1ccc(/C=N/c2c(-c3ccco3)nc3ccccn23)o1	.	?	39.8µM	.	.
O=C(O)CCCCCNS(=O)(=O)c1cccc2c1C(=O)c1ccccc1C2=O	.	?	50.1µM	.	?
COc1ccc(-c2nc(CS(=O)CC(=O)NCCc3ccc(C)cc3)c(C)o2)cc1OC (stereo unspecified)	.	/	40µM	.	.
CC(C)S(=O)(=O)c1csc(C(=O)Nc2ccc(F)cc2)c1N	14.1µM	.	.	.	?
NC1(C#Cc2ccc3oc(=O)c(-n4cc(-c5ccsc5)nn4)cc3c2)CCCCC1	/	/	56.2µM	.	.
Cc1ccc(-c2nc3nc4ccccc4nc3n2Cc2ccco2)cc1	.	.	18µM	.	.
CCn1nc(C)cc1C(=O)OCC(=O)c1ccc(Cl)cc1	.	/	.	.	.
S=c1[nH]nc(-c2n[nH]c3c2CCC3)n1/N=C/C=C/c1ccco1	.	?	11.2µM	.	.
O=C(COC(=O)c1cc2ccccc2cc1O)NC(=O)NCc1ccco1	.	.	45µM	.	.
CN(CCCNC(=O)c1cc2c(Cl)nc3ccccc3c2s1)Cc1ccccc1	.	.	20µM!	.	.
Cc1ccc2c(c1)NC(=O)C(CC(=O)NCCCN1CCCCC1)O2 (stereo unspecified)	.	.	100µM	.	.
COC(=O)C1=C(c2ccc3ccccc3c2)C[C@@H]2CC[C@H]1N2C	/	/	.	.	.
SMILES	LmPK inhibitor	Giardia FBPA inh	Sm TGR inh	Tb PYK inh	RE007 growth inh
O=S(=O)(CC(CN1CCCC1)N1CCCC1)c1ccc2ccccc2c1 (stereo unspecified)	.	.	15.8µM	.	.
CCCCSc1ccc2nc(-c3ccc(C#N)cc3)cn2c1	.	.	.	.	.
CC(=O)N1N=C(c2ccc(Cl)cc2)CC1c1ccco1 (stereo unspecified)	.	.	.	.	.
NS(=O)(=O)c1ccc(CCNC(=O)COC(=O)/C=C/c2cc(Br)ccc2F)cc1	/	/	/	.	.
Cc1ccc(-c2nc(S(=O)(=O)c3ccc(C)cc3)c(N3CCOCC3)o2)cc1	.	/	3.55µM	.	.
Cc1ccc(-c2csc3nc(C)n(-n4c(C)ccc4C)c(=O)c23)o1	.	.	6.31µM	.	.
Cc1ccc(-c2cc(-c3ccco3)c(C#N)c(=O)[nH]2)cc1	.	?	2.2µM	.	.
CCCC(=O)N1CCN(c2ccc(NC(=O)c3cc4ccccc4o3)cc2Cl)CC1	.	9.98µM	.	.	.
